According to the supplement of paper PMC13380429:

Tested on: Vero E6 infected with SARS-CoV-2
Test: inhibition of SARS-CoV-2 cytopathic effect; higher = more antiviral protection, active = above 15
Settings: 48 h

Measured: inhibition of SARS-CoV-2 cytopathic effect

CC(=O)c1cnc2ccc(-c3cc(Cl)c(O)c(Cl)c3)nc2c1N[C@H]1CC[C@H](CN(C)C)CC1
inactive: 1 nM -1.51% | 8.33 nM 0.72% | 100 nM -1.37% | 833.33 nM 0.11% | 10000 nM -5.46%

CC(=O)Oc1ccccc1C(=O)O [aspirin]
inactive: 1 nM -5.74% | 8.33 nM -5.82% | 100 nM -7.3% | 833.33 nM -5.09% | 10000 nM -12.8%

C[C@]12CCC(=O)C=C1CC[C@@H]1[C@@H]2[C@@H](O)C[C@@]2(C)[C@H]1CC[C@]2(O)C(=O)CO [hydrocortisone]
inactive: 1 nM -3.82% | 8.33 nM -3.12% | 100 nM -3.55% | 833.33 nM -4.8% | 10000 nM -3.51%

C=C[C@@]1(C)CC(=O)[C@]2(O)[C@@]3(C)[C@@H](O)CCC(C)(C)[C@@H]3[C@H](OC(=O)CCN(C)C)[C@H](OC(C)=O)[C@@]2(C)O1 [colforsin-daproate]
active: 10000 nM 29.6%
inactive: 1 nM 0.4% | 8.33 nM -2.13% | 100 nM -3.35% | 833.33 nM 3.07%

CNC(=O)c1ccc(N2C(=S)N(c3cnc(C#N)c(C(F)(F)F)c3)C(=O)C23CCC3)cc1F [apalutamide]
inactive: 1 nM 0.94% | 8.33 nM 1.02% | 100 nM 1.33% | 833.33 nM 0.68% | 10000 nM 1.02%

CC(C)C(N)C(=O)O (stereo in doubt) [L-valine]
inactive: 1 nM 0.78% | 8.33 nM -0.34% | 100 nM 0.64% | 833.33 nM -0.11% | 10000 nM 1.66%

CCOC(=O)[C@@H](N)CCC(=O)N[C@@H](CSCc1ccccc1)C(=O)N[C@@H](C(=O)OCC)c1ccccc1 [ezatiostat]
inactive: 1 nM -0.49% | 8.33 nM 0.28% | 100 nM 1.7% | 833.33 nM 2.71% | 10000 nM 0.41%

On1ncc(C2CCNCC2)c1-c1cccc(-c2ccccc2)c1
inactive: 1 nM 0.6% | 8.33 nM 1.61% | 100 nM 1.14% | 833.33 nM 0.48% | 10000 nM -2.39%

CNC(=O)c1ccc2c(c1)CCO[C@H]2CCN1CCN(c2ccc(C(N)=O)cc2)CC1
inactive: 1 nM 1.05% | 8.33 nM -0.55% | 100 nM 1.37% | 833.33 nM -1.27% | 10000 nM 3.34%

Fc1ccc(Cn2c(NC3CCNCC3)nc3ccccc32)cc1 [tecastemizole]
inactive: 1 nM -7.23% | 8.33 nM -9.9% | 100 nM -11.8% | 833.33 nM -8.85% | 10000 nM -8.1%

Cc1nc(N)sc1-c1ccnc(Nc2ccc(N3CCOCC3)cc2)n1
inactive: 1 nM 0.34% | 8.33 nM 0.72% | 100 nM 0.35% | 833.33 nM 2.13% | 10000 nM 2.1%

COc1cc2c(cc1OC)[C@H](C)NCC2 [Isoquinoline,-6,7-dimethoxy-1-methyl-1,2,3,4-tetrahydro,]
inactive: 1 nM -4.15% | 8.33 nM -1.29% | 100 nM -0.88% | 833.33 nM -1.82% | 10000 nM -2.99%

Cc1coc2c1C(=O)C(=O)c1c-2ccc2c1CCCC2(C)C [tanshinone-IIA]
inactive: 1 nM -0.65% | 8.33 nM 2.92% | 100 nM 0.8% | 833.33 nM -7.33% | 10000 nM -6.78%

CCOc1ccc2nc3cc(N)ccc3c(N)c2c1 [ethacridine-lactate-monohydrate]
inactive: 1 nM -0.84% | 8.33 nM 0.62% | 100 nM 0.77% | 833.33 nM -1.28% | 10000 nM 0.22%

CN1C(=O)N(C)C2C1N(C)C(=O)N2C (stereo not given) [mebicar]
inactive: 1 nM -5.8% | 8.33 nM -1.8% | 100 nM -3.06% | 833.33 nM -1.23% | 10000 nM -2.18%

Cc1c(C(=O)NN2CCCCC2)nn(-c2ccc(Cl)cc2Cl)c1-c1ccc(Cl)cc1 [rimonabant]
inactive: 1 nM -1.86% | 8.33 nM 1.55% | 100 nM -0.12% | 833.33 nM 0.01% | 10000 nM -3.44%

O=C(CC12CC3CC(CC(C3)C1)C2)Nc1cccc2nc(NCCNCCO)ccc12
inactive: 1 nM 3.46% | 8.33 nM 8.07% | 100 nM 0.57% | 833.33 nM 4.43% | 10000 nM 4.98%

N#Cc1ccc(C2CCCc3cncn32)cc1 (stereo not given) [fadrozole]
inactive: 1 nM 1.9% | 8.33 nM 0.56% | 100 nM -1.22% | 833.33 nM -4.4% | 10000 nM -0.19%

CC[C@@H](CO)NC(=O)[C@@H]1C=C2c3cccc4[nH]cc(c34)C[C@H]2N(C)C1 [methylergometrine]
inactive: 1 nM -0.77% | 8.33 nM 0.44% | 100 nM -0.17% | 833.33 nM 0.13% | 10000 nM 0%

O[C@H]1[C@H](O)[C@@H](O)CN2CC[C@H](O)[C@H]12 [castanospermine]
inactive: 1 nM 0.15% | 8.33 nM 1.99% | 100 nM 1.25% | 833.33 nM 1.7% | 10000 nM 2.28%

CCn1c(=O)c2c(nc(/C=C/c3ccc(OC)c(OC)c3)n2C)n(CC)c1=O [istradefylline]
inactive: 1 nM 1.05% | 8.33 nM -1.49% | 100 nM -0.91% | 833.33 nM -0.33% | 10000 nM 2.33%

CC[C@H](NC(=O)c1c(O)c(-c2ccccc2)nc2ccccc12)c1ccccc1 [talnetant]
inactive: 1 nM -0.24% | 8.33 nM 0.6% | 100 nM -1.02% | 833.33 nM -1.22% | 10000 nM 2.11%

O=C(CCCCCCCC(=O)NCCO)NCCO [adelmidrol]
inactive: 1 nM -2.2% | 8.33 nM 2.3% | 100 nM 5.54% | 833.33 nM -1.21% | 10000 nM 0.2%

C/C(=C\C(=O)OCCCCCCCCC(=O)O)C[C@@H]1OC[C@H](C[C@@H]2O[C@H]2[C@@H](C)[C@H](C)O)[C@@H](O)[C@H]1O [mupirocin]
inactive: 1 nM -1.43% | 8.33 nM -0.61% | 100 nM 0.52% | 833.33 nM 2.09% | 10000 nM 1.36%

Cc1nn(C)c2c1C(c1ccc(C(F)(F)F)cc1)C(C#N)=C(N)O2 (stereo not given)
inactive: 1 nM -1.05% | 8.33 nM -1.78% | 100 nM -1.6% | 833.33 nM -1.63% | 10000 nM 2.56%

O=C(NC[C@H](O)CN1CCc2ccccc2C1)c1cc(NC2COC2)ncn1
inactive: 1 nM -3.14% | 8.33 nM -1.3% | 100 nM -2.1% | 833.33 nM -3.82% | 10000 nM -1.65%

OC[C@@H](O)[C@@H](O[C@@H]1O[C@H](CO)[C@H](O)[C@H](O)[C@H]1O)[C@H](O)[C@@H](O)CO
inactive: 1 nM -1.07% | 8.33 nM 0.84% | 100 nM 0.06% | 833.33 nM 0.18% | 10000 nM -0.36%

O=C1O[C@H]([C@@H](O)CO)C([O-])=C1O.[Na+] [sodium-ascorbate]
inactive: 1 nM -1.43% | 8.33 nM 0.79% | 100 nM 0.39% | 833.33 nM 1.19% | 10000 nM 2.74%

Cc1cc(C)cc(C(=O)O[C@H]2C[C@H]3CC[C@@H](C2)N3C)c1 [tropanyl-3,5-dimethylbenzoate]
inactive: 1 nM -1.37% | 8.33 nM 1.19% | 100 nM 2.71% | 833.33 nM -1.34% | 10000 nM 1%

COc1ccc2cc(C(C)C(=O)Oc3ccc(C(N)=S)cc3)ccc2c1 (stereo not given)
inactive: 1 nM -0.75% | 8.33 nM 0.03% | 100 nM -0.37% | 833.33 nM 0.55% | 10000 nM 4.55%

CC1(C)[C@H]2CC[C@]1(C)[C@@H](O)[C@H]2O [cis-exo-camphanediol-2,3]
inactive: 1 nM 1.51% | 8.33 nM 2.75% | 100 nM 4.45% | 833.33 nM 5.23% | 10000 nM 0.605%

Nc1nc(=O)c2c([nH]1)NCC(CNc1ccc(C(=O)N[C@@H](CCC(=O)O)C(=O)O)cc1)N2C=O (stereo not given in full) [leucovorin]
inactive: 1 nM -3.4% | 8.33 nM -3.52% | 100 nM -0.89% | 833.33 nM 1.42% | 10000 nM -0.745%

COc1ccc(S(=O)(=O)N2CCC[C@H]2C(=O)Nc2cc(C)cc(C)c2)cc1
inactive: 1 nM -4.61% | 8.33 nM -4.21% | 100 nM -5.02% | 833.33 nM -4.87% | 10000 nM 1.64%

Cc1cccc(N(C)C(=S)Oc2ccc3ccccc3c2)c1 [tolnaftate]
inactive: 1 nM -0.91% | 8.33 nM 0.08% | 100 nM -1.72% | 833.33 nM 1.03% | 10000 nM 3.31%

N[C@H]1CCN(O)C1=O
inactive: 1 nM -2.5% | 8.33 nM -0.335% | 100 nM -0.065% | 833.33 nM -1.54% | 10000 nM 0.17%

CCOc1c2c(c(OCC)c3ccccc13)C(=O)N(c1ccc(CC(=O)NS(=O)(=O)c3ccccc3)cc1)C2
inactive: 1 nM 2.87% | 8.33 nM 0.35% | 100 nM 0.73% | 833.33 nM -1.03% | 10000 nM 0.05%

O=C(N[C@H]1CN2CCC1CC2)c1ccc2c(c1)OCCO2
inactive: 1 nM -2.13% | 8.33 nM -1.4% | 100 nM -0.74% | 833.33 nM -0.26% | 10000 nM -1.59%

C[C@H]1O[C@@H](O[C@H]2[C@@H](O)C[C@H](O[C@H]3[C@@H](O)C[C@H](O[C@H]4CC[C@@]5(C)[C@H](CC[C@@H]6[C@@H]5C[C@@H](O)[C@]5(C)[C@@H](C7=CC(=O)OC7)CC[C@]65O)C4)O[C@@H]3C)O[C@@H]2C)C[C@H](O)[C@@H]1O [digoxin]
inactive: 1 nM -0.14% | 8.33 nM -0.96% | 100 nM -7.12% | 833.33 nM -13.3% | 10000 nM -14.5%
